EPAC2 agonist = EPAC2 (human) agonism; EPAC2 activation, biochemical qHTS; response scale: 100% = 6.5 mM cAMP response; Potency, µM (series often up to 154 µM), without a hit: at the highest dose activation, actives largely listed as activators; Q8WZA2; 0.079% of 360,000 active; further: potency means the concentration at half of the fitted maximal effect; nearly all actives have a fitted effect of over 50% in size
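In this primary screen, activation is scored as increased exchange of BODIPY-GDP from Rap1B by 100 nM EPAC2, with 50 uM GDP as competitor. Signal is normalized to the 6.5 mM cAMP agonist control.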
EPAC1 agonist = EPAC1 (human) agonism; Potency, µM (highest dose often 154 µM), for the others: at the top dose activation, hits mostly activators; 0.073% of 360,000 active; EPAC1 agonist qHTS, biochemical assay; response scale: 100% = response to 6.5 mM cAMP; O95398; further: potency means the concentration at half of the fitted maximal effect; nearly all actives have a fitted effect of over 60% in size
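Nucleotide exchange by EPAC1 (100 nM) on Rap1B–BODIPY-GDP (250 nM) in the presence of 50 uM GDP is tracked fluorescently at 480/540 nm over 30 min. Signals are normalized to a 6.5 mM cAMP control.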
KCNH2 WT inh = blocks the wildtype human KCNH2 potassium channel; Q12809; U2OS, BacMam KCNH2, thallium flux FluxOr; hits give low values; activity change, % at 1.84 µM; 0.37% of 340,000 active;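 active means maximum activity change below -70%; inconclusive means maximum activity change between -70% and -50%; inactive means maximum activity change above -50%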; further: on the % scale 0 is the no-effect control and ±100 the full control effect
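U2OS cells transduced with wild-type KCNH2 virus are loaded with FluxOr dye for 45 min, and thallium flux is measured in kinetic reads before and after stimulation buffer. Rate constants are normalized to DMSO controls.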
EPAC1 antagonist = antagonists of human EPAC1; EPAC1 GEF assay, Rap1b-BODIPY-GDP exchange fluorescence; AID 720709; 0.14% of 360,000 active; Potency, µM (series often up to 115 µM), inactives show top-dose activity change, negative = inhibition, usual class: inhibitors; O95398;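 further: potency means the concentration at half of the fitted maximal effect; plate controls were vehicle for no effect and positive control for full effect; nearly all actives have a fitted effect of over 50% in size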
KCNH2 3.1 block = inhibitors of human KCNH2 3.1 potassium channel isoform; U2OS KCNH2 3.1, thallium flux FluxOr; hits give low values; activity change, % (tested at about 1.8 µM); 0.95% of 340,000 active;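 active means maximum activity change below -70%; inconclusive means maximum activity change from -70% to -50%; inactive means maximum activity change above -50%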;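 further: thallium influx rate constant from kinetic fluorescence after stimulation buffer; on the % scale 0 is the no-effect control and ±100 the full control effect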
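Thallium flux read-out: FluxOr dye with Red40 quencher in HBSS/HEPES, 45 min at RT. Rate constants from kinetic reads were normalized to positive and negative DMSO controls. Cells: U2OS virally expressing the 3.1 isoform.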
EPAC2 antagonist = blocks human EPAC2 exchange factor | AID 720708 | 0.18% of 360,000 active | EPAC2 GEF exchange of Rap1B-BODIPY-GDP, fluorescence | Potency, µM (top dose mostly 114 µM), for the others: at the top dose activity, negative = inhibition, hits mostly inhibitors; further: potency means the concentration at half of the fitted maximal effect; on the % scale 0 is the no-effect control and ±100 the full control effect; nearly all actives have a fitted effect of over 45% in size
An asterisk follows results filed as active. A selection: hits, their analogues and other compounds. The true share with any hit is near 1.4%. Unless noted, the call rests on the fitted dose curve; in most records, active means well fitted curve in the direction sought with a large enough effect; inconclusive means small, poorly fitted or top-dose-only effect, or another doubt; inactive means no such curve, though single readings can be large; an effect the other way counts as inactive or inconclusive.

Cn1c(-c2ccc3c(c2)OCO3)cnc1N was read as EPAC2 agonist 4%, EPAC1 agonist 3%, KCNH2 WT inh 4, EPAC1 antagonist -4%, KCNH2 3.1 block -75* and EPAC2 antagonist -5%.
`CCOC(=O)C1(C)NC(c2ccco2)C2C(=O)N(CC)C(=O)C21` (stereo not given) gave EPAC2 agonist -6%, EPAC1 agonist 1%, KCNH2 WT inh 4, EPAC1 antagonist -15%, KCNH2 3.1 block 3 and EPAC2 antagonist 13%.
`COc1ccc(/C=C/C(=O)NCC(=O)N/N=C(\C)Cc2ccccc2)cc1` gave EPAC2 agonist 1%, EPAC1 agonist -7%, KCNH2 WT inh 4, EPAC1 antagonist 3%, KCNH2 3.1 block -8 and EPAC2 antagonist 3%.
Screening O=C(COC(=O)c1cc(S(=O)(=O)N2CCCC2)ccc1O)Nc1ccc(S(=O)(=O)N2CCOCC2)cc1 returned EPAC2 agonist 10%, EPAC1 agonist 2%, KCNH2 WT inh 10, EPAC1 antagonist -14%, KCNH2 3.1 block 10 and EPAC2 antagonist 8%.
Screening COC(=O)C(Cc1c[nH]c2ccccc12)NC(=O)c1cc(-c2ccc(OC)c(OC)c2)oc1C (stereo not given) returned EPAC2 agonist 2%, EPAC1 agonist 3%, KCNH2 WT inh -11, EPAC1 antagonist -18% and EPAC2 antagonist 5%.
For Cc1coc2c(C)c3oc(=O)c(CCC(=O)N4CCC(C(=O)NCCCC(=O)O)(c5ccccc5)CC4)c(C)c3cc12 the results were EPAC2 agonist 8%, EPAC1 agonist -5%, KCNH2 WT inh -21, EPAC1 antagonist -6%, KCNH2 3.1 block -197* and EPAC2 antagonist 4%.
`CC1(C(=O)Nc2cccc3cccnc23)CCN1Cc1ccccc1OC(F)F` (stereo not given) gave EPAC2 agonist 7%, EPAC1 agonist -1%, EPAC1 antagonist -27% and EPAC2 antagonist -19%.
Screening CC(Sc1nc2ncc(Cl)cc2[nH]1)C(=O)NC1(C#N)CCCCC1 (stereo not given) returned EPAC2 agonist 11%, EPAC1 agonist -9%, KCNH2 WT inh -22, EPAC1 antagonist -22%, KCNH2 3.1 block 1 and EPAC2 antagonist 4%.
For Cc1ccccc1C(=O)/C=C1/SCC(=O)N1C the results were EPAC2 agonist 3%, EPAC1 agonist 12%, KCNH2 WT inh -8, EPAC1 antagonist -7%, KCNH2 3.1 block -82* and EPAC2 antagonist 1%.
For CC(=O)Nc1sc2c(c1-c1nc3ccccc3s1)CCN(C(C)C)C2 the results were EPAC2 agonist 63µM*, EPAC1 agonist 16%, KCNH2 WT inh -1, EPAC1 antagonist 15%, KCNH2 3.1 block -5 and EPAC2 antagonist 36%.
`CCc1oc2ccccc2c1C(=O)c1cc(Br)c(O)c(Br)c1` gave EPAC2 agonist -11%, EPAC1 agonist -11%, KCNH2 WT inh -9, EPAC1 antagonist inconclusive, KCNH2 3.1 block 6 and EPAC2 antagonist 10µM*.
O=C(OCN1C(=O)C(=O)c2ccccc21)c1ccc(Cl)cc1 was read as EPAC2 agonist 6%, EPAC1 agonist 15%, KCNH2 WT inh -11, EPAC1 antagonist 9%, KCNH2 3.1 block -3 and EPAC2 antagonist -11%.
For COc1nc(OC)nc(N2CCC(C(=O)NCc3ccco3)CC2)n1 the results were EPAC2 agonist -1%, EPAC1 agonist 2%, KCNH2 WT inh -7, EPAC1 antagonist 5%, KCNH2 3.1 block -4 and EPAC2 antagonist -20%.
`COC(=O)C(Cc1ccc(O)cc1)NC(=O)Cn1cc(C)c(=O)[nH]c1=O` (stereo not given) gave EPAC2 agonist 12%, EPAC1 agonist 4%, KCNH2 WT inh 48, EPAC1 antagonist 7%, KCNH2 3.1 block 17 and EPAC2 antagonist 2%.
